Records with an inconclusive call do not appear. Calls of active or inactive are those of the source. Unless noted, the call rests on the fitted dose curve; in most records, active means well fitted curve in the direction sought with a large enough effect in the repeat runs; inconclusive means weak or mixed curves; inactive means no such curve, though single readings can be large; an effect the other way counts as inactive or inconclusive.
What was measured:
[1] = qHTS assay to test for compound auto fluorescence at 535 nm (green) in HEK293 cells (AID 720680)
[2] = qHTS assay to test for compound auto fluorescence at 535 nm (green) in HEK293 cell free culture (AID 720682)
Method in brief: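 Cell-free medium (DMEM, 10% FBS) receives compound or DMSO by pintool. Plate read directly at Ex 485/Em 535 nm. Signal converted to fluorescein equivalency.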

[3] = qHTS assay to test for compound auto fluorescence at 590 nm (red) in HEK293 cell free culture (AID 720683)
Method in brief: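 Tox21 10K library compounds were pinned into cell-free DMEM with 10% FBS and fluorescence was read at excitation 540 nm. Activity is expressed as Rose Bengal sodium equivalency.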

[4] = qHTS assay to test for compound auto fluorescence at 590 nm (red) in HepG2 cell free culture (AID 720684)
Method in brief: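 Red fluorescence (540 nm excitation, 590 nm emission) was measured after compound transfer into cell-free MEM supplemented with 10% FBS. Values are equivalencies against Rose Bengal sodium.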

[5] = qHTS assay to test for compound auto fluorescence at 460 nm (blue) in HepG2 cell free culture (AID 720685)
Method in brief: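 Compound (23 nL) or DMSO pinned into cell-free MEM with 10% FBS; blue fluorescence read at 405/460 nm excitation/emission, expressed as auto-fluorescence equivalency to triamterene.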

[6] = qHTS assay to test for compound auto fluorescence at 535 nm (green) in HepG2 cell free culture (AID 720686); further: potency means the concentration at half of the fitted maximal effect
[7] = qHTS assay to test for compound auto fluorescence at 460 nm (blue) in HepG2 cells (AID 720687)
Method in brief: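 Cells (2,000/well in MEM with 10% FBS) attached overnight at 37 C, then were exposed to compound or DMSO for 1 hr at 37 C, 5% CO2. Fluorescence read at Ex/Em 405/460 nm, expressed as triamterene-equivalent signal.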

[8] = target: Glucocorticoid receptor (Homo sapiens) (UniProt P04150); experiment: qHTS assay to identify small molecule agonists of the glucocorticoid receptor (GR) signaling pathway (AID 720691; active means well fitted activation curve with a large enough effect in the signal ratio in the repeat runs, not every such curve was filed as active; the % refers to the signal ratio; further: potency means the concentration at half of the fitted maximal effect); conditions: GR-bla HeLa, beta-lactamase reporter ratio, 18 h; activation: at 62.4 µM (top of the series)
Method in brief: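 GR-bla HeLa cells carrying a GRE-driven beta-lactamase reporter, exposed to compounds for 18 h at 37 C. Reporter activation read as fluorescence after 2 h with LiveBLAzer B/G FRET substrate at room temperature.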

[9] = qHTS assay to identify small molecule antagonists of the glucocorticoid receptor (GR) signaling pathway - cell viability counter screen (AID 720693); further: nearly all actives have a fitted effect of over 55% in size; further: potency means the concentration at half of the fitted maximal effect
[10] = qHTS assay for identifying genotoxic compounds that show differential cytotoxicity against isogenic chicken DT40 cell lines with known DNA damage response pathways - Rev3 mutant cell line (AID 743014); further: nearly all actives have a fitted effect of over 55% in size; further: potency means the concentration at half of the fitted maximal effect
[11] = qHTS assay to identify small molecule antagonists of the androgen receptor (AR) signaling pathway - cell viability counter screen (AID 743033; further: nearly all actives have a fitted effect of over 45% in size; further: potency means the concentration at half of the fitted maximal effect)
[12] = qHTS assay to identify small molecule antagonists of the androgen receptor (AR) signaling pathway using the MDA cell line - cell viability counter screen (AID 743041; further: nearly all actives have a fitted effect of over 45% in size; further: potency means the concentration at half of the fitted maximal effect)
Method in brief: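 MDA-kb2 AR-luc human breast carcinoma cells (MMTV-luciferase, AR/GR responsive) were treated with compounds plus R1881 agonist for 16 h at 37 °C. Viability was read as CellTiter-Fluor fluorescence in the same wells as the reporter assay.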

[13] = qHTS assay to identify small molecule antagonists of the thyroid receptor (TR) signaling pathway - cell viability counter screen (AID 743064); further: nearly all actives have a fitted effect of over 50% in size; further: potency means the concentration at half of the fitted maximal effect
Method in brief: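 GH3.TRE-Luc cells, 4 h pre-plating; cpd + T3 1 nM final; 37 °C 23.5 h; CellTiter-Fluor 30 min; fluorescence read.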

[14] = qHTS assay to test for compound auto fluorescence at 460 nm (blue) in HEK293 cell free culture (AID 720681)
Method in brief: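 Test compounds were pinned into cell-free culture medium (DMEM with 10% FBS) and fluorescence was read directly at Ex/Em 405/460 nm. Signals were expressed as fluorescence equivalents of triamterene, with DMSO vehicle as control.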

[15] = qHTS assay for identifying genotoxic compounds that show differential cytotoxicity against isogenic chicken DT40 cell lines with known DNA damage response pathways - Rad54/Ku70 mutant cell line (AID 743015); further: nearly all actives have a fitted effect of over 60% in size; further: potency means the concentration at half of the fitted maximal effect
[16] = target: Androgen receptor (Homo sapiens) (UniProt P10275); experiment: qHTS assay to identify small molecule agonists of the androgen receptor (AR) signaling pathway using the MDA cell line (AID 743040; further: nearly all actives have a fitted effect of over 20% in size)
Method in brief: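 MDA-kb2 breast carcinoma cells stably carrying an MMTV-driven luciferase reporter (AR- and GR-responsive) were seeded and held 5 h at 37C, 0% CO2, then exposed to compounds in DMSO for 16 h. Luminescence was read 30 min after ONE-Glo addition.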

[17] = target: Androgen receptor (Homo sapiens) (UniProt P10275); experiment: qHTS assay to identify small molecule antagonists of the androgen receptor (AR) signaling pathway using the MDA cell line (AID 743042; further: nearly all actives have a fitted effect of over 55% in size; further: potency means the concentration at half of the fitted maximal effect)
Method in brief: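 MDA-kb2 cells (human breast carcinoma, stably carrying an MMTV-luciferase reporter responsive to AR and GR) were plated at 3,000 cells/well and preincubated 5 hr at 37C, then given compound plus R1881 agonist for 16 h. ONE-Glo luminescence was read.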

[18] = target: Glucocorticoid receptor (Homo sapiens) (UniProt P04150); experiment: qHTS assay to identify small molecule antagonists of the glucocorticoid receptor (GR) signaling pathway (AID 720692; active means well fitted inhibition curve with a large enough effect in the signal ratio in the repeat runs, not every such curve was filed as active; the % refers to the signal ratio; further: potency means the concentration at half of the fitted maximal effect)
Method in brief: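 GR-bla HeLa cells carrying a GRE-driven beta-lactamase reporter received compound after 4 h plating, then dexamethasone (5 nM final). After 18 h at 37C, the FRET substrate was loaded for 2 h at room temperature and fluorescence read.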

[19] = qHTS assay for identifying genotoxic compounds that show differential cytotoxicity against isogenic chicken DT40 cell lines with known DNA damage response pathways - wild type cell line (AID 743012); further: nearly all actives have a fitted effect of over 60% in size; further: potency means the concentration at half of the fitted maximal effect
Method in brief: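 Wild-type DT40 cells (300/well) exposed to compounds for 40 hours at 37 C/5% CO2. Viability read by CellTiter-Glo luminescence after 30 min at room temperature.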

[20] = target: Androgen receptor (Homo sapiens) (UniProt P10275); experiment: qHTS assay to identify small molecule antagonists of the androgen receptor (AR) signaling pathway (AID 743035; active means well fitted inhibition curve with a large enough effect in the signal ratio in the repeat runs, not every such curve was filed as active; the % refers to the signal ratio; further: potency means the concentration at half of the fitted maximal effect)
Method in brief: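 HEK293 cells stably carrying UAS-beta-lactamase reporter, 2,000/well, given compounds plus R1881 agonist and incubated 16 h at 37C. LiveBLAzer B/G FRET substrate then added for 2 h at room temperature before fluorescence reading.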
On the % scale 0 is the no-effect control and ±100 the full control effect; tags describe the fitted curve by direction and shape or compound fluorescence and quenching.

Sequence of Androgen receptor (Homo sapiens) (P10275 whole entry, looked up): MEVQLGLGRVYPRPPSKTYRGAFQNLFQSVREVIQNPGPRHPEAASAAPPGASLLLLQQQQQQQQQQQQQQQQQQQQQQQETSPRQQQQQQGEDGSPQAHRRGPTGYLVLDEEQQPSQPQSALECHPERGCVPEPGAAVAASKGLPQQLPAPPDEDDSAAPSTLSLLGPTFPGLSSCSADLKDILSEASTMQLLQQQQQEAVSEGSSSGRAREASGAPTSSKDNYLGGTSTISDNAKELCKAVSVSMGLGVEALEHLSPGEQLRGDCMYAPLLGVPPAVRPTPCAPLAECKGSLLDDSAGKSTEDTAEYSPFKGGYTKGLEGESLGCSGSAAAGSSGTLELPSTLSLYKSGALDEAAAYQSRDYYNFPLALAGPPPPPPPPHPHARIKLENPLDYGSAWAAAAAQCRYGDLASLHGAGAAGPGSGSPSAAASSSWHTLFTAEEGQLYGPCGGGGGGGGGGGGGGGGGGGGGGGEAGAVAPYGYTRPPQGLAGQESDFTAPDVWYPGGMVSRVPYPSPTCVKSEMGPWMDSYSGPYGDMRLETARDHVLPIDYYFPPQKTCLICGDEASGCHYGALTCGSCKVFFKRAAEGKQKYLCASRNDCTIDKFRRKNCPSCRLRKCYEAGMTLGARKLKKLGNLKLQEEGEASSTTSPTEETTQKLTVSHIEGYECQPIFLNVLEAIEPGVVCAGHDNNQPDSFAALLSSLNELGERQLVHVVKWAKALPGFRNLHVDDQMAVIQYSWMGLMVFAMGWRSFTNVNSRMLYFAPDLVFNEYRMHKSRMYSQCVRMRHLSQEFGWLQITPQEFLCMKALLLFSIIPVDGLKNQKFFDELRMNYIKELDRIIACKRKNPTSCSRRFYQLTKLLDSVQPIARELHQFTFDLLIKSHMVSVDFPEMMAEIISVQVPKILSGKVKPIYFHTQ
Sequence of Glucocorticoid receptor (Homo sapiens) (P04150 whole entry, looked up): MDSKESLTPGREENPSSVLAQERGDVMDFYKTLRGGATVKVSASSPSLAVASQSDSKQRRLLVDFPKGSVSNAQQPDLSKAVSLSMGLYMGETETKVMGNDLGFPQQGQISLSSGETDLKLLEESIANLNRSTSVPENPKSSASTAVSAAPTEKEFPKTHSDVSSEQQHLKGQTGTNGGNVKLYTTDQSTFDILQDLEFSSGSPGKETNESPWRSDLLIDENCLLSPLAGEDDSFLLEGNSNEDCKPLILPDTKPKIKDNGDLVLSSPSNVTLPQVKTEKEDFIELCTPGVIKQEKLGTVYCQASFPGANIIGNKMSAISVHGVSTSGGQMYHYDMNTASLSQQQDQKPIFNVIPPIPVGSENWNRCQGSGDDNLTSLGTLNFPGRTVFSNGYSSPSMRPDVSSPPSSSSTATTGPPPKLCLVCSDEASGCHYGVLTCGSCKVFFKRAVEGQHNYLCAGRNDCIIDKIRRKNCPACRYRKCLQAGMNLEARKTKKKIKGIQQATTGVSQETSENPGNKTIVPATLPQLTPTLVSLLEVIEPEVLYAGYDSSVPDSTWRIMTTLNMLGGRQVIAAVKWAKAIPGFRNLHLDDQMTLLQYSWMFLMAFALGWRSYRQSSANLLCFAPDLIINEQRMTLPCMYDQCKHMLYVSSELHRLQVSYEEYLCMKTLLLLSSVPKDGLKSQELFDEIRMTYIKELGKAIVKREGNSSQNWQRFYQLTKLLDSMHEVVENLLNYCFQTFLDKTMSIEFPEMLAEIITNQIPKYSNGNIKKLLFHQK

O=[N+]([O-])c1cccc2cccc([N+](=O)[O-])c12
inactive: outcome [1] | outcome [2] | outcome [3] | outcome [4] | Potency [5] | Potency [6] | Potency [7] | Potency [8] | Potency [9] | Potency [11] | Potency [12] | Potency [13]
active: Potency [10] 61.4 µM

CC(=O)[O][Pb]([c]1ccccc1)([c]1ccccc1)[c]1ccccc1
inactive: Potency [14] | outcome [2] | outcome [3] | outcome [4] | Potency [5] | Potency [6] | Potency [7] | outcome [16]
active: Potency [9] 0.776 µM | Potency [10] 0.122 µM | Potency [15] 0.122 µM | Potency [11] 0.549 µM | Potency [12] 1.72 µM | Potency [17] 0.611 µM | Potency [13] 0.686 µM

Nc1ccc(N=Nc2ccccc2)cc1
inactive: Potency [14] | outcome [2] | outcome [3] | outcome [4] | Potency [5] | Potency [6] | Potency [7] | Potency [8]
active: Potency [18] 54.9 µM | Potency [19] 61.1 µM | Potency [10] 61.1 µM | Potency [15] 56.1 µM | Potency [13] 56.1 µM

CCCCN(CCCC)C(=S)S
inactive: Potency [14] | outcome [2] | outcome [4] | Potency [5] | Potency [6] | Potency [7] | Potency [8] | Potency [10] | Potency [11] | Potency [12] | Potency [13]

O=C(N[C@H]1N=C(c2ccccc2F)c2cccc3c2N(CC3)C1=O)c1cc2ccccc2[nH]1
inactive: Potency [14] | outcome [2] | outcome [3] | outcome [4] | Potency [5] | Potency [6] | Potency [7] | Potency [9] | Potency [10] | Potency [11] | Potency [12]
active: Potency [15] 29.8 µM

O=[N+]([O-])[O-].[Tl+]
active: Potency [19] 1.55 µM | Potency [10] 1.09 µM | Potency [15] 1.09 µM
inactive: Potency [14] | outcome [2] | outcome [3] | Potency [5] | Potency [6] | Potency [7] | Potency [8] | Potency [9] | Potency [12]

Nc1nc(N)c(N)c(N)n1
inactive: outcome [3] | Potency [9] | Potency [19] | Potency [10] | Potency [15] | Potency [11] | Potency [12]
active: Potency [6] 28.2 µM [fluorescent]

CCOP(=S)(OCC)Oc1cc(C)nc(N(CC)CC)n1
inactive: Potency [14] | outcome [2] | outcome [3] | outcome [4] | Potency [5] | Potency [6] | Potency [7] | Potency [8] | Potency [9] | Potency [20] | outcome [16] | Potency [12] | Potency [17] | Potency [13]
active: Potency [19] 27.3 µM | Potency [10] 27.3 µM

C#CCC1=C(C)C(OC(=O)C2C(C=C(C)C)C2(C)C)CC1=O (centres undefined)
active: Potency [10] 30.4 µM
inactive: Potency [14] | outcome [2] | outcome [3] | outcome [4] | Potency [5] | Potency [6] | Potency [7] | Potency [12]

CCC(C)Nc1c([N+](=O)[O-])cc(C(C)(C)C)cc1[N+](=O)[O-] (centres undefined)
inactive: Potency [14] | outcome [2] | outcome [3] | outcome [4] | Potency [5] | Potency [6] | Potency [7] | Potency [8] | Potency [18] | Potency [9] | Potency [10] | Potency [15] | Potency [11] | Potency [12]

c1csc(-c2ccc(-c3cccs3)s2)c1
active: Potency [8] 49 µM | Potency [19] 68.6 µM
inactive: Potency [14] | outcome [2] | outcome [3] | Potency [6] | Potency [9] | Potency [11] | Potency [12]

ClC1(Cl)C2(Cl)C3(Cl)C4(Cl)C(Cl)(Cl)C5(Cl)C3(Cl)C1(Cl)C5(Cl)C24Cl (centres undefined)
inactive: Potency [14] | outcome [2] | outcome [4] | Potency [5] | Potency [6] | Potency [7] | Potency [8] | Potency [18] | Potency [9] | Potency [15] | Potency [11] | outcome [16] | Potency [12] | Potency [17] | Potency [13]

Nc1c(Cl)c(Cl)c(Cl)c(Cl)c1Cl
inactive: outcome [2] | Potency [5] | Potency [6] | Potency [7] | Potency [9] | Potency [15] | Potency [11] | outcome [16] | Potency [17]

CN1C(=O)[C@@H](NC(=O)c2cc3ccccc3[nH]2)N=C(c2ccccc2)c2ccccc21
active: Potency [19] 10.6 µM | Potency [15] 18.8 µM
inactive: Potency [14] | outcome [2] | outcome [3] | outcome [4] | Potency [5] | Potency [6] | Potency [7] | Potency [9] | Potency [11] | Potency [12]

CNC(C)(C)Cc1ccccc1
inactive: fluorescence, % of fluorescent control [14] -0.0376% [at 18.6 µM] | activity change [2] 0.136% [at 18.6 µM] | fluorescence, % of Rose Bengal [4] -0.143% [at 18.6 µM] | fluorescence, % of fluorescent control [5] -0.0785% [at 18.6 µM] | fluorescence, % of fluorescein control [6] 0.134% [at 18.6 µM] | fluorescence, % of fluorescent control [7] -0.0567% [at 18.6 µM] | Potency [8] | Potency [18] | Potency [9] | Potency [10] | Potency [15] | Potency [11] | Potency [12] | Potency [13]

COc1c2c(cc3c1OCO3)CCN(C)C2
inactive: fluorescence, % of fluorescent control [14] 0.395% [at 18.6 µM] | activity change [2] -0.0284% [at 18.6 µM] | fluorescence, % of fluorescent control [3] 0.174% [at 18.6 µM] | fluorescence, % of fluorescent control [5] -0.0127% [at 18.6 µM] | fluorescence, % of fluorescein control [6] -0.0107% [at 18.6 µM] | fluorescence, % of fluorescent control [7] -0.0807% [at 18.6 µM] | Potency [8] | Potency [18] | Potency [9] | Potency [19] | Potency [10] | Potency [15] | Potency [11] | Potency [12] | Potency [13]

O=C(N[C@@H]1N=C(c2ccccc2F)c2cccc3c2N(CC3)C1=O)c1cc2ccccc2[nH]1
inactive: Potency [14] | outcome [2] | outcome [3] | outcome [4] | Potency [5] | Potency [6] | Potency [7] | Potency [9] | Potency [10] | Potency [11] | Potency [12] | Potency [13]
active: Potency [15] 21.1 µM

O.O.O.O=C([O-])[C@H]([O-])[C@@H]([O-])C(=O)[O-].O=C([O-])[C@H]([O-])[C@@H]([O-])C(=O)[O-].[K+].[K+].[Sb+3].[Sb+3]
inactive: outcome [2] | outcome [3] | outcome [4] | Potency [5] | Potency [6] | Potency [7] | Potency [9] | Potency [10] | Potency [11]
active: Potency [15] 3.46 µM

CN(C)c1ccc(N)cc1
inactive: outcome [2] | outcome [3] | outcome [4] | Potency [5] | Potency [6] | Potency [7] | Potency [9] | Potency [17]
active: Potency [19] 29.9 µM | Potency [10] 21.2 µM | Potency [15] 26.6 µM | Potency [11] 42.6 µM | Potency [20] 24 µM | Potency [12] 59.6 µM | Potency [13] 59.6 µM

Oc1ccc2[nH]cc(CCCCN3CC=C(c4ccccc4)CC3)c2c1
active: Potency [19] 5.96 µM | Potency [10] 5.96 µM | Potency [13] 8.41 µM
inactive: Potency [14] | outcome [2] | outcome [3] | outcome [4] | Potency [5] | Potency [6] | Potency [7] | Potency [8] | Potency [9] | Potency [11] | Potency [12]
